Laboratory results taken from PubChem BioAssay (NCI).
Compounds without any hit were thinned out: in the full panel of roughly 83,000, 20% have a hit.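 Compound tested at a single concentration for 48 hours in 96-well plates; a percent growth value below 10 was scored as active.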 Active and inactive are the calls of the source.

The molecules below were run on MDA-MB-468 breast (assay: NCI-60 one-dose screen, 48 h (100 = growth as untreated, 0 = no growth, -100 = all killed)). Conditions: 10 µM unless noted.
In the case of `COc1cc(NC(=O)c2cc(OC)c3ccn(C)c3c2)cc2c1C[C@]1(C)CC[C@@H](O)C(C)(C)[C@H]1O2`, the growth is reported as 69.6% (inactive).
For `O=C1Nc2ccccc2/C1=C/C(=N/c1nnc(-c2ccc(Cl)cc2)s1)c1ccccc1`, the growth was 27.8% (inactive).
With `O=C(c1ccccc1)N(CCCl)C(=O)N(CCCl)C(=O)c1ccccc1` the growth was 111% (inactive).
